Screens from PubChem BioAssay.
A selection: hits, their analogues and other compounds. The true share with any hit is near 11%.
PNC inhibitor: inhibitors of perinucleolar compartment assembly; PC3M PTB-GFP, PNC prevalence imaging, 16 h; hits give low values; activity change (PNC), negative = inhibition, % at 10 µM; actives 3.1% (n = 140,000);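 active means readout at or below -70, meaning at least 70% loss of cells showing the perinucleolar compartment, a nuclear body marking cancer cells; inconclusive means readout between -30 and a set limit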;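 further: plate controls were DMSO wells for no effect and camptothecin positive control wells for full effect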
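Read-out is percentage of cells bearing a perinucleolar compartment, from automated 20x imaging of fixed, Hoechst-stained PC3M PTB-GFP cells. Cells were seeded 4 h, then exposed 16 h to compound (23 nl of library stock) in duplicate plates.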
HPGD inh: inhibitors of human 15-hydroxyprostaglandin dehydrogenase (HPGD); purified HPGD, NADH fluorescence kinetic, PGE2 substrate; Potency, µM, for inactives: at the highest dose activity change, negative = inhibition, hits mostly inhibitors; actives 4.3% (n = 150,000); AID 894; further: potency means the concentration at half of the fitted maximal effect
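20 nM HPGD preincubated 15 min at room temperature with compound in 50 mM Tris-HCl pH 8, 0.01% Tween 20. Started with 1 mM NAD+ and 30 uM prostaglandin E2; NADH fluorescence (360/450 nm) read 5 times over 30-s intervals, last minus first.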
ALDH1A1 inh: blocks purified human ALDH1A1 activity; P00352; Purified ALDH1A1, NADH fluorescence, propionaldehyde substrate; Potency, µM (series often up to 75.3 µM), without a hit: top-dose activity, negative = inhibition, usual class: inhibitors; actives 7.3% (n = 220,000);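 further: potency means the concentration at half of the fitted maximal effect; plate controls were no enzyme wells and a reference inhibitor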
Target sequence (P00352 whole entry, looked up): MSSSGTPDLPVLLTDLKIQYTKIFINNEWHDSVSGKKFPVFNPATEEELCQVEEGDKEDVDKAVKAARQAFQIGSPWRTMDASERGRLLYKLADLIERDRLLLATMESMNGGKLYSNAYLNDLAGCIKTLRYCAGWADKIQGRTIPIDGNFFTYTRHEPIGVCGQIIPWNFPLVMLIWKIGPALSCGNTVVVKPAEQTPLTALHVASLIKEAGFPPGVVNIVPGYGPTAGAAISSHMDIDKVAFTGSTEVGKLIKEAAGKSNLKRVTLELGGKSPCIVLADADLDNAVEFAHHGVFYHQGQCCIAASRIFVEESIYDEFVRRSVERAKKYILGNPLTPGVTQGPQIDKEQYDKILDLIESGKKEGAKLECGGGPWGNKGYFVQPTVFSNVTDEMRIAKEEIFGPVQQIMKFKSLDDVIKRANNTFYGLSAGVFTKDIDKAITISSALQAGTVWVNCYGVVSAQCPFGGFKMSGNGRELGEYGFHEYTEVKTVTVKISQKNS
Starred values were filed as active, the others as inactive; ? = inconclusive; . = no result shown; [ ] = dose if it differs, or a comment. Unless noted, the call rests on the fitted dose curve; in most records, active means well fitted inhibition curve with a large enough effect (not every such curve was filed as active); inconclusive means small, poorly fitted or top-dose-only effect, or another doubt; inactive means no such curve, though single readings can be large or run the other way. Unless noted, on the % scale 0 is the no-effect control and ±100 the full control effect.

SMILES	PNC inhibitor	HPGD inh	ALDH1A1 inh
CC(C)(C)c1cnnn1-c1ccc(C(=O)CCl)cc1	?	14.1µM*	0.708µM*
Cc1cccc(NC(=O)c2cccc3c2-c2ccccc2C3=O)n1	.	.	0.2%
O=C(NCCCN1CCOCC1)c1ccc(Br)cc1	-27.4	-9.8%	0.0%
CC1=NN(c2ccccc2)C(=O)/C1=C\N1CC(C)OC(C)C1 (configuration not stated)	33.3	-1.9%	25.1µM*
CCCCC/C=C\C/C=C\C/C=C\CCCCC(=O)NC(C)C(=O)O (configuration not stated)	.	-1.5%	-1.9%
CCOc1cc(/C=C2\CCCC(C(=O)C(F)(F)F)=C2O)ccc1O	?	-12.6%	0.159µM*
Cc1ccc(NC(=O)NCc2ccc3c(c2)OCO3)cc1C	.	.	7.2%
COC(=O)C1CCN(C2CC(=O)N(c3cc(C)cc(C)c3)C2=O)CC1 (configuration not stated)	.	.	-17.9%
CCOC(=O)CNC=C(C(=O)OCC)C(=O)OCC	-95.6*	-13.6%	-0.4%
CC(C)C[C@H](NC(=O)[C@H](Cc1ccccc1)NC(=O)CNC(=O)CNC(=O)[C@@H](N)Cc1ccc(O)cc1)C(=O)N[C@@H](CCCN=C(N)N)C(=O)N[C@@H](CCCN=C(N)N)C(=O)N[C@@H](CCC(N)=O)C(=O)N[C@@H](Cc1ccccc1)C(=O)N[C@@H](CCCCN)C(=O)N[C@H](C(=O)N[C@H](C(=O)N[C@H](C(=O)O)[C@@H](C)O)C(C)C)C(C)C	.	.	7.4%
COC(=O)C1=C(C(=O)OC)SC2(S1)C(C(=O)OC)=C(C(=O)OC)SC1=C2c2cc(C)ccc2NC1(C)C	5.1	10µM*	8.91µM*
S=C(Nc1ccccc1)c1nc2ccccc2s1	17.8	-8.3%	-10.9%
C=C(C(C)=O)C(O)c1ccc2ccccc2c1 (configuration not stated)	.	-1.1%	-6.5%
COc1ccc(CN2CCC(CO)(Cc3ccccc3C(F)(F)F)CC2)c(F)c1	.	.	5.1%
CC12CN(C(=S)Nc3ccccc3)CC(C)(CN(C(=S)Nc3ccccc3)C1)C2=O	.	.	-86.4%
CCC(C)c1ccccc1OCCn1ccnc1 (configuration not stated)	-22.7	-1.4%	?
CC(O)c1nc2ccccc2n1CCOc1ccccc1 (configuration not stated)	84.5	-4.3%	-8.2%
Cc1ccc(/C=N/N2CCCCC2)o1	.	.	1.8%
CCOC(=O)C1CCCN(S(=O)(=O)c2ccc(OC)c3ccccc23)C1 (configuration not stated)	29.9	-13.7%	?
Cc1ccccc1Cn1c(=O)n(CC2CCC(C(=O)NCCc3ccccc3)CC2)c(=O)c2ccccc21 (configuration not stated)	19.0	-22.7%	-0.9%
Cc1nc([N+](=O)[O-])nn1C12CC3CC(CC(Cl)(C3)C1)C2	-13.2	0.7%	12.5%
CCOc1ccc(NC(=S)Nc2cc(OC)c(Cl)cc2OC)cc1	5.3	-26.2%	?
C#CC[N+]1(CC#Cc2ccccc2)CCCCC1	.	.	-3.2%
COc1cccc([C@@H]2Oc3ccc(OC)cc3C[C@H]2OC(=O)N[C@H]2CCCc3ccccc32)c1	.	-7.4%	?
O=C(Cn1cc(C(=S)N2CCOCC2)c2ccccc21)N1CCOCC1	-18.5	-5.6%	1.8%
SMILES	PNC inhibitor	HPGD inh	ALDH1A1 inh
C#CCNC(=O)C(C)c1ncc(C(F)(F)F)cc1Cl (configuration not stated)	.	.	6.6%
COc1ccc(CC(=O)NCc2n[nH]c(=S)n2-c2ccccc2OC)cc1	.	.	0.0%
COC(=O)C(Cc1ccc(O)cc1)NC(=O)CCC(=O)Nc1ccc(S(N)(=O)=O)cc1 (configuration not stated)	15.1	-15.5%	17.5%
O=C(COc1ccccc1Cl)Nc1cnn(Cc2ccccc2)c1	-94.0*	-19.6%	?
O=C(C[n+]1cc(Br)cc(Br)c1)c1cccc([N+](=O)[O-])c1	.	.	3.98µM*
CCOC(=O)C(=O)/C(=C\N(C)C)c1onc(-c2c(Cl)cccc2Cl)c1C(=O)OC	?	14.1µM*	11.4%
CCn1c(-c2ccc(OC)c(OC)c2)n[nH]c1=S	20.3	-18.1%	?
O=[N+]([O-])c1nn(-c2ccccc2)[n+]([O-])c1N1CCN(c2ccccc2F)CC1	.	.	-5.6%
CC1=NN(c2ccc(C)c(C)c2)C(=O)C1C(c1cccc(O)c1)C1C(=O)N(c2ccc(C)c(C)c2)N=C1C (configuration not stated)	-30.0	10µM*	0.708µM*
O=S(=O)(O)c1cc(N=[N+]([O-])c2cc(S(=O)(=O)O)c3ccccc3c2)cc2ccccc12	.	-18.9%	?
CC(C)(CO)CNC(=O)c1ccc(OC2CCN(C(=O)C3CC3)CC2)cc1	.	.	-1.4%
CCOC(=O)c1sc(NC(=O)CSc2nc(C)cc(-c3ccccc3)n2)c(C#N)c1C	-11.7	7.08µM*	3.16µM*
COc1ccc(S(=O)(=O)NCc2ccc3c(c2)cc(C)n3C)cc1	16.0	-9.3%	?
Oc1sc(C=Nc2ccccc2)c2ccccc12	26.2	-24.4%	22.4µM*
COC(=O)N1CCC2(CCCN(C(=O)Nc3ccc(OC)cc3)C2)CC1	.	1.3%	3.1%
CC(C)(C)c1ccc(OCc2cnc(Cl)s2)cc1	.	.	-1.3%
COCCOC(=O)C1=C(C)N(c2ccccc2)C(=O)NC1c1cccc([N+](=O)[O-])c1 (configuration not stated)	-10.2	-12.3%	?
Oc1ccc(CN2CCN(Cc3ccccc3)CC2)c2cccnc12	?	-18.5%	1.2%
CC1CCCN(c2nc3c(c(=O)n(C)c(=O)n3C)n2CCSc2nc3ccccc3s2)C1 (configuration not stated)	6.1	-24.1%	14.1µM*
COC(=O)CSc1nnc(CNc2ccc(F)cc2)o1	9.0	-3.0%	7.0%
CCN(CC)CCCNC(=O)CSc1c2c(nc3cc(Cl)ccc13)CCCC2	.	.	-6.3%
CCN(C(=O)CSc1nnc2nc(C)cc(C)n12)c1ccccc1	.	.	-6.9%
O=C(NCc1cccnc1)c1cc(Sc2ccccc2Cl)nc2ccccc12	-24.5	-7.4%	7.94µM*
CN(C)/C=N/c1cc(=O)[nH]c(=O)n1C	42.1	-11.8%	9.2%
Cc1ccc(CN2CCN(Cc3ccc(Oc4ncccn4)cc3)CC2CCO)cc1 (configuration not stated)	.	.	-3.0%
SMILES	PNC inhibitor	HPGD inh	ALDH1A1 inh
COc1ccc(CNC(=O)[C@H](C)[C@H]2C[C@]2(C)[C@H](NC(=O)OCc2ccccc2)c2ccccc2)cc1OC	.	-10.3%	3.55µM*
COc1ccc(C(O)CNc2ccc(C)cc2)cc1 (configuration not stated)	-4.6	-11.1%	20µM*
CCCCNC(=O)CCNS(=O)(=O)c1ccc(C)cc1	?	-0.6%	-8.2%
CCOC(=O)CSCC(NC(=O)OC(C)(C)C)C(=O)OCC (configuration not stated)	?	-5.4%	3.8%
C[C@@H]1CC[C@H]2C(=O)N3[C@@H](CC[C@@H](C)[C@@H]3c3ccc(Br)cc3)C(=O)N2[C@H]1c1ccc(Br)cc1	27.2	-8.1%	-4.7%
CCOC(=O)c1c(-c2ccc(F)cc2)csc1NC(=O)C1CCCO1 (configuration not stated)	.	.	11.2µM*
Nc1ccc(N(c2ccccc2)c2ccc(N)cc2)cc1	48.2	-4.5%	8.91µM*
CCOC(=O)C1=C(N)OC2=C(C(=O)CC(C)(C)C2)C1c1cccnc1 (configuration not stated)	?	0.6%	-1.4%
O=C(NCCC1=CCCCC1)c1ccc([N+](=O)[O-])cc1	?	-16.6%	-10.5%
Cc1ccc(S(=O)(=O)N2c3ccccc3OCC2C(C)(C)C)cc1 (configuration not stated)	-100.0*	-10.2%	10.1%
O=C(CSc1ccccc1Cl)c1ccco1	-18.9	-20.1%	-4.1%
